Measurements taken from PubChem BioAssay AID2701 (National Center for Advancing Translational Sciences (NCATS), 2010).
The list shows a part of the results. Inconclusive results are not listed. Activity calls are given as the source filed them. Calls follow the shape of the dose curve; as a rule, active = well fitted inhibition curve with a large enough effect; inconclusive = small, poorly fitted or top-dose-only effect, or another doubt; inactive = no such curve, though single readings can be large or run the other way.
Potency is read from the fitted curve at half-maximal effect.

The compounds below were run against 4'-phosphopantetheinyl transferase ffp (Bacillus subtilis) (UniProt Q9F4F7) (assay: Confirmation qHTS Assay for Inhibitors of Bacillus subtilis Sfp phosphopantetheinyl transferase (PPTase)). Conditions: Sfp PPTase enzymatic assay, qHTS titration; series mostly up to 114 µM.
Chain of 4'-phosphopantetheinyl transferase ffp (Bacillus subtilis) (Q9F4F7 whole entry, looked up): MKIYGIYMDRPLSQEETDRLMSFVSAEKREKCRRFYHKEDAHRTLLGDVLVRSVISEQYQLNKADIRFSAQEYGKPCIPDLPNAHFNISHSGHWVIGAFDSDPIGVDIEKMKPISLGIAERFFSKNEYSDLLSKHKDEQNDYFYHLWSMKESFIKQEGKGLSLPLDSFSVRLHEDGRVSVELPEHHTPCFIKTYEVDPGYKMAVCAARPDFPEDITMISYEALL
Excerpt: The covalent attachment of a phosphopantetheinyl (4'-PP) arm to a variety of synthases and other proteins is a key posttranslational protein modification. The 4'-PP is installed on the proteins post-translationally from coenzyme A (CoA) on a conserved serine residue by action of phosphopantetheinyl transferase (PPTase) enzymes. Phosphopantetheinylation is essential for synthase activity, and removal of the PPTase gene precludes natural product synthesis in microorganisms, or in the case of fatty acid biosynthesis, renders the organism unviable. PPTase enzymes belong to a distinct structural superfamily. Within bacteria, these enzymes are grouped into two classes based upon primary structure, the AcpS-Type and Sfp-Type PPTases.
Sfp-type PPTases, corresponding to an activator of surfactin production in Bacillus subtilis, are responsible for modifying type I polyketide and nonribosomal peptide synthases of prokaryotes. Sfp-type PPTases are responsible for the activation of a variety of pathogen-associated virulence factors. Among these compounds are toxins such as mycolactone from Mycobacterium ulcerans, siderophores such as vibriobactin from Vibrio cholerae or mycobactin from Mycobacterium tuberculosis, as well as the mycolic acids which form the waxy cell wall of Mycobacteria. The biosyntheses of these natural products are considered attractive targets for drug design.
In search of small molecule Sfp-PPTase inhibitors, a fluorescence quenching assay was developed for detection of Bacillus subtilis Sfp-PPTase enzymatic activity in a miniaturized high-throughput format. The consensus ybbr acceptor peptide […] was N-terminally labeled with Black Hole Quencher-2 (BHQ-2) and used in combination with rhodamine-labeled coenzyme A as a co-substrate.
Inhibition of Sfp-PPTase was detected by recording the fluorescence intensity change over a 30-minute reaction period at a 525 nm excitation and 598 nm emission. Reagents were supplied by Michael Burkart and Timothy Foley, University of California at San Diego.
Assay Submitter: Michael Burkart, University of California, San Diego
Screening Center PI: Austin, C.P.
Screening Center: NIH Chemical Genomics Center [NCGC]
Assay Buffer: 50 mM Hepes-Na pH 7.6, 10 mM MgCl2, 0.01% Nonidet P-40, and 0.01% BSA.
3 uL of Sfp-PPTase enzyme (final concentration 15 nM) and 1 uL of substrate mixture (final concentration for rhodamine-CoA and BHQ-2-YbbR 5 uM and 12.5 uM, respectively) dispensed in columns 1, 2, 5 - 48. Columns 1 and 2 used to generate neutral control (uninhibited reaction)
Three uL of reagents, consisting of buffer (in columns 3 and 4 as negative control) and Sfp-PPTase (in columns 1, 2, 5 - 48) were dispensed into 1,536-well Greiner black solid bottom plate. Compounds (23 nL) were transferred via Kalypsys pintool equipped with 1,536-pin array. The plate was incubated for 15 min at room temperature, followed by the addition of 1 uL substrate to start the reaction. The plate was then centrifuged at 1000 rpm for 15 seconds, and the fluorescence intensity recorded on a ViewLux High-throughput CCD imager (Perkin-Elmer) using standard BODIPY optics (525 nm excitation and 598 nm emission). The plate was then incubated for 30 minutes, and a second read on the ViewLux was performed. The fluorescence intensity difference over the 30-minute period was used to calculate the respective reaction rate for each well.
`Cc1ccc(/C=C(\C#N)C(=O)Nc2cccc3ncccc23)o1` was tested, and the Potency was 26.4 µM (active). `FC(F)(F)C1CCCN(c2nsc3ccccc23)C1` (configuration not stated) was tested, and the Potency was 2.1 µM (active). `COc1ccc(OCc2nnc3n2N=C(c2ccccc2)C(CC(=O)O)S3)cc1` (configuration not stated) was tested, and the Potency was 2.35 µM (active). For `NC(=O)c1c(NC(=O)CSc2nnc(-c3ccco3)n2N)sc2c1CCCC2`, the Potency was 14.8 µM (active). With `CCC(c1nnnn1Cc1ccco1)N(Cc1cc2cc(OC)ccc2[nH]c1=O)C1CCCCC1` (configuration not stated) the Potency was 9.37 µM (active). `c1ccc(-c2nc(NCc3ccco3)c3ccccc3n2)cc1` was tested, and the Potency was “inactive”. With `OCCN1CCN(C(=S)c2ccc(-c3ccccc3)cc2)CC1` the Potency was 14.8 µM (active). In the case of `CCCOC(=O)Nc1sc2c(c1C(=O)OCC)CCC2`, the Potency is reported as 29.6 µM (active). `O=c1[nH]c2ccccc2n2c(-c3ccccc3)nnc12` was tested, and the Potency was 2.1 µM (active). For `CC(C)(C)c1nnc(NC(=O)C2c3ccccc3Oc3ccccc32)s1`, the Potency was 4.69 µM (active). In the case of `Cc1nn2c(c1-c1ccccc1)N=C(c1ccco1)CC2c1ccccc1` (configuration not stated), the Potency is reported as 37.3 µM (active). With `Cc1ccc(NC(=O)c2c(NC(=O)CCC(=O)O)sc3c2CCCCC3)cc1` the Potency was 14.8 µM (active).
